The results in this text go back to PubChem BioAssay AID1903 (Southern Research Specialized Biocontainment Screening …, 2009).

The structures appear in SMILES notation. “And” between values parts separate entries of the source, which are not always exact repeats. Identical values can stand only once. In all, about 310,000 compounds went through this assay and about 1,200 (0.39%) were called active. These entries were drawn from the full list. Potency and affinity values are given separately. Unmarked numbers belong to inactive results. The rule behind the calls is not given here.

As a reminder, the inhibition is the change of the read-out against control, counted positive when it falls.

For this test, the target named is Large T antigen (Simian virus 40) (UniProt P03070). The test can be described thus: SV40 large T antigen inhibitors, biochemical (AID 1903). The note with it: SV40 large T antigen ATPase/helicase inhibition assay; at 20 µM; active compounds read high.
Sequence of Large T antigen (Simian virus 40) (P03070 whole entry, looked up): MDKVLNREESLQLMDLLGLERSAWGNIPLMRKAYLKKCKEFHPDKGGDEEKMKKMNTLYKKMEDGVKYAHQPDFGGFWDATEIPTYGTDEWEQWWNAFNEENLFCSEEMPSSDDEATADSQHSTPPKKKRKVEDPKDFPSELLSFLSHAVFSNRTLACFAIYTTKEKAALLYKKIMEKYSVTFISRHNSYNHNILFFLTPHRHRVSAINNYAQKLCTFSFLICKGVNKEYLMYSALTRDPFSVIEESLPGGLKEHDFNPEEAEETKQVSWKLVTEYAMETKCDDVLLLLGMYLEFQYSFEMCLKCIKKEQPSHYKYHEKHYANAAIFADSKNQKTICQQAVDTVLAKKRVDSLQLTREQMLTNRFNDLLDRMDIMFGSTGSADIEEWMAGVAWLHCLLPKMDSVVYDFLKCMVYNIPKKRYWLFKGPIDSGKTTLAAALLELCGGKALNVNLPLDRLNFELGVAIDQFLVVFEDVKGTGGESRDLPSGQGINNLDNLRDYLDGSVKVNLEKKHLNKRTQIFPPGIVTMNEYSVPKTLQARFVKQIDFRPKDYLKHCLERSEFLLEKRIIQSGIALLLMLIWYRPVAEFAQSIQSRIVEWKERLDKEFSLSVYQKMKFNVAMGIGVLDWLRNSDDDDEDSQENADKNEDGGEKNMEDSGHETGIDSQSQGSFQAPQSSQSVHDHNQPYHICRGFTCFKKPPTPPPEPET
Regarding `OCCN(C=NC1=NN(c2cccc(C(F)(F)F)c2)CC1)CCO`, the inhibition was 29.5%.

Consider `CCN(C=NC1=NN(c2cccc(C(F)(F)F)c2)CC1)CC`, for which the inhibition was 22.2%.

As for `O=C(N/N=C/c1ccc2c(c1)OCO2)c1ccccn1`, the inhibition is 9.83%.

Consider `Cc1ccc(S(=O)(=O)c2nc(-c3ccccc3Cl)oc2N(C)C)cc1`, for which the inhibition is -3.31%.

`O=C(CCc1c[nH]c2ccccc12)OCC(=O)N1CCN(S(=O)(=O)c2ccccc2)CC1`: the inhibition was 10.9%.

On to `COc1cnc(-c2ccccn2)nc1Oc1ccccc1Cl`, for which the inhibition was 5.1%.

Turning to `COc1cnc(-c2ccccn2)nc1Oc1ccc(Cl)cc1`, the inhibition is 11.2%.

Take `Cc1c(C(=O)N2CCOCC2)c(S(=O)(=O)Nc2cccc(C#N)c2)c(C)n1C`: the inhibition was 5.47%.

As to `CCOc1cc(CNc2ccc(N3CCCC3)cc2)cc(Cl)c1OC`, the inhibition is 12.8%.

As to `CCOc1cc(C(=O)Nc2ccc(N3CCN(C(C)=O)CC3)cc2)cc(OCC)c1OCC`, the inhibition is -4.85%.

On to `COc1cc(CNc2ccc(N3CCOCC3)cc2)cc(Br)c1OC`, for which the inhibition is 29.9%.

Take `CCOc1cc(CNc2ccc(N3CCOCC3)cc2)cc(Br)c1OCC`: the inhibition was 36.3%.

As for `CCOc1c(Cl)cc(CNc2ccc(N3CCCC3)cc2)cc1OC`, the inhibition was 21.6%.

Consider `COc1cc(CNc2ccc(N3CCN(C(C)=O)CC3)cc2)ccc1OCc1ccc(F)cc1`, for which the inhibition was 19.5%.

Regarding `COc1ccc(N(CC(=O)O)S(=O)(=O)c2cccnc2)cc1`, the inhibition is 9.79%.

Consider `Cn1cnc(S(=O)(=O)N2CCN(C(c3ccc(F)cc3)c3ccc(F)cc3)CC2)c1`, for which the inhibition was 11.7%.

Regarding `COC(=O)c1ccc(C(=O)N2CCCC(Nc3ccc(F)c(F)c3)C2)cc1` (configuration not stated), the inhibition was 13.5%.

Regarding `COc1cccc(NC(=S)NN=C2CCC(C(C)(C)C)CC2)c1` (configuration not stated), the inhibition was 4.61%.

`CCOC(=O)/C(C#N)=C\c1ccc(O)c(OC)c1`: the inhibition was 36.3%.

Take `N#C/C(=C/c1ccc(O)c(O)c1)C(=O)NCc1ccc(Cl)cc1`: the inhibition was 35%.

For `N#C/C(=C\c1cccc(Cl)c1)C(=O)c1ccccc1`, the inhibition is 45.6%.

Turning to `COc1cc(/C=C(\C#N)C(=O)c2c[nH]c3ccccc23)cc(OC)c1O`, the inhibition was 24.5%.

For the compound `O=S(=O)(c1ccc2oc3ccc(S(=O)(=O)N4CCCCC4)cc3c2c1)N1CCCCC1`, the inhibition was -0.2%.

Take `CC1CCC(NC(=O)CNC(=O)Cc2cccc3ccccc23)CC1` (configuration not stated): the inhibition is -1.39%.

For `O=C1C2C3C=CC(C3)C2C(=O)N1CNc1ccc(O)cc1` (configuration not stated), the inhibition is 37.4%.

Turning to `Cc1ccc(NCN2C(=O)C3C4C=CC(C4)C3C2=O)cc1` (configuration not stated), the inhibition was 5.54%.

For the compound `CCN(CC)C(=O)COc1ccc2c(-c3ccc(OC)cc3)cc(=O)oc2c1`, the inhibition is 11.6%.

Consider `Oc1cccc(/C=N/Nc2cc(N3CCOCC3)nc(N3CCOCC3)n2)c1`, for which the inhibition was -5.16%.

As to `Oc1ccc(/C=N/Nc2cc(N3CCCC3)nc(N3CCCC3)n2)cc1O`, the inhibition was 42%.

As to `COc1cc(/C=C2\SC(=S)N(NS(=O)(=O)c3ccccc3)C2=O)cc(OC)c1OC`, the inhibition is 11.2%.

In the case of `CCOc1cc(/C=C2\SC(=S)N(NS(=O)(=O)c3ccccc3)C2=O)ccc1O`, the inhibition was 38.4%.

Take `COc1cc(/C=C2\SC(=S)N(NS(=O)(=O)c3ccc(C)cc3)C2=O)cc(OC)c1OC`: the inhibition was 20.8%.

As for `CCOc1cc(/C=C2\SC(=S)N(NC(=O)c3cccnc3)C2=O)ccc1O`, the inhibition was 33.1%.

For `CCOc1ccc(/C=C2\SC(=S)N(NS(=O)(=O)c3ccc(C)cc3)C2=O)cc1OC`, the inhibition was 31.2%.

On to `COc1cc(/C=C2\SC(=S)N(NC(=O)c3ccncc3)C2=O)ccc1O`, for which the inhibition is 31.8%.

Turning to `CCCCNC(=O)C1CCCN1C(=O)Nc1ccccc1` (configuration not stated), the inhibition was 4.68%.

`C=CCOCCN1C(=O)C2C3C=CC(C2C1=O)C1C2C(=O)N(CCOCC=C)C(=O)C2C31` (configuration not stated): the inhibition is 7.04%.

As to `O=C(CSc1ccc(F)cc1)NNC(=O)c1ccccc1Br`, the inhibition was 7.8%.

Regarding `COc1ccc(CCN=C(N)NS(=O)(=O)c2ccc(C)c(C)c2)cc1`, the inhibition is 23.6%.

Take `CCOc1cc(C(=O)N2CCC3(CC2)NCCc2[nH]cnc23)cc(OCC)c1OCC`: the inhibition was 8.46%.

With `O=C(OCc1ccc(Br)cc1)c1cnc(Cl)c(Cl)c1`, the inhibition is 6.01%.

Turning to `COCCNC(=O)c1ccc(C2SCC(=O)N2CCc2ccccc2)cc1` (configuration not stated), the inhibition is 2.84%.

On to `COc1cccc(NC(=O)C2Cc3ccccc3CN2C(=O)c2ccco2)c1` (configuration not stated), for which the inhibition was 10.4%.

For `CCOc1ccc(N(CC(=O)NCc2ccccc2)C(=O)Cn2nnc(-c3ccc(C)o3)n2)cc1`, the inhibition is 3.98%.

Take `COc1cc2c(cc1OC)-c1cc3ccc(OC)c(OC)c3c[n+]1CC2`: the inhibition was 10.3%.

Take `COc1ccc2cc3[n+](cc2c1OC)CCc1cc2c(cc1-3)OCO2`: the inhibition is 13.6% and 21.3%.

Take `CCC1(CC)Cc2ccccc2C2=C(C(=O)N3CCCCC3)C(=O)C(=O)N21`: the inhibition is 3.53%.

With `CSc1ccc(-c2nc(CSCC(=O)NCCCN3CCCC3=O)c(C)o2)cc1`, the inhibition is 8.19%.

As for `Cc1nsc(Nc2ccccc2)c1C#N`, the inhibition is 11.3%.

As to `FC(F)(F)c1ccccc1Nc1nccs1`, the inhibition was 3.87%.

For the compound `CCOC(=O)CC(NC(=O)CCc1c(C)nc2nc(C)nn2c1C)c1ccc(C)cc1` (configuration not stated), the inhibition is 1.45%.

`CC(Oc1ccc2c(c1)oc(=O)c1ccccc12)C(=O)NCCN1CCOCC1` (configuration not stated): the inhibition was 4.69%.

For `O=C(CSc1ccc(Cl)cc1)NNC(=O)c1cccnc1`, the inhibition was 28.6%.

In the case of `O=c1nccc(N/N=C/c2ccccc2)[nH]1`, the inhibition was 2.59%.

Take `C#CCOCCOCCOCCNc1nc(N2CCN(C(=O)CCCCCCCCCCNC(=O)[C@H](CCCCN)n3cc(C[C@@H](C)CC)nn3)CC2)nc(N2CCN(C(=O)CCCCCCCCCCNC(=O)[C@H](CCCN=C(N)N)n3cc(C[C@@H](C)CC)nn3)CC2)n1`: the inhibition is 35.8%.

Turning to `C#CCOCCOCCOCCNc1nc(N2CCN(C(=O)CCCCCCCCCCNC(=O)[C@H](CO)n3cc(CCCSC)nn3)CC2)nc(N2CCN(C(=O)CCCCCCCCCCNC(=O)[C@H](CCCN=C(N)N)n3cc(C[C@@H](C)CC)nn3)CC2)n1`, the inhibition is 20.2%.

As to `C#CCOCCOCCOCCNc1nc(N2CCN(C(=O)CCCCCCCCCCNC(=O)[C@H](CCCCN)n3cc(CCO)nn3)CC2)nc(N2CCN(C(=O)CCCCCCCCCCNC(=O)[C@H](CCCN=C(N)N)n3cc(C[C@@H](C)CC)nn3)CC2)n1`, the inhibition is 30.2%.

In the case of `C#CCOCCOCCOCCNc1nc(N2CCN(C(=O)CCCCCCCCCCNC(=O)[C@H](CCCCN)n3cc(CCO)nn3)CC2)nc(N2CCN(C(=O)CCCCCCCCCCNC(=O)[C@H](CCCCN)n3cc(C[C@@H](C)CC)nn3)CC2)n1`, the inhibition is 22.1%.

Regarding `C#CCOCCOCCOCCNc1nc(N2CCN(C(=O)CCCCCCCCCCNC(=O)[C@H](CCCCN)n3cc(CCCC(=O)O)nn3)CC2)nc(N2CCN(C(=O)CCCCCCCCCCNC(=O)[C@H](CCCN=C(N)N)n3cc(C[C@@H](C)CC)nn3)CC2)n1`, the inhibition is 15.3%.

As for `C#CCOCCOCCOCCNc1nc(N2CCN(C(=O)CCCCCCCCCCNC(=O)[C@H](CO)n3cc(CCCCCN)nn3)CC2)nc(N2CCN(C(=O)CCCCCCCCCCNC(=O)[C@H](CCCN=C(N)N)n3cc(C[C@@H](C)CC)nn3)CC2)n1`, the inhibition was 36.3%.

Consider `C#CCOCCOCCOCCNc1nc(N2CCN(C(=O)CCCCCCCCCCNC(=O)[C@@H](CCSC)n3cc(CCO)nn3)CC2)nc(N2CCN(C(=O)CCCCCCCCCCNC(=O)[C@H]([C@@H](C)CC)n3cc(CCCCN=C(N)N)nn3)CC2)n1`, for which the inhibition was 5%.

Turning to `C#CCOCCOCCOCCNc1nc(N2CCN(C(=O)CCCCCCCCCCNC(=O)[C@H]([C@@H](C)CC)n3cc(CCCCN=C(N)N)nn3)CC2)nc(N2CCN(C(=O)CCCCCCCCCCNC(=O)[C@H](CO)n3cc(CCCCCN)nn3)CC2)n1`, the inhibition was 28.3%.

As to `NS(=O)(=O)c1ccc(CCNC(=O)C(=O)Nc2cc3c4c(c2)CC(=O)N4CCC3)cc1`, the inhibition was 10.2%.

Regarding `CCN(C(=O)COC(=O)c1cncc(Br)c1)C1CCS(=O)(=O)C1` (configuration not stated), the inhibition is 2.6%.

On to `CN(C)S(=O)(=O)c1cccc(COC(=O)c2ccc(Cl)cc2O)c1`, for which the inhibition is 4.75%.

For `CCn1ccnc1CNC(=O)CC1C(=O)NCCN1Cc1ccc(OC)cc1OC` (configuration not stated), the inhibition is 8.33%.

Turning to `CC(OC(=O)c1ccc(NS(=O)(=O)c2cccs2)cc1)C(=O)N(C)C1CCCCC1` (configuration not stated), the inhibition is 12.6%.

In the case of `O=C(NCCCO)c1ccc2[nH]c3c(c2c1)CCCC3`, the inhibition is 2.41%.

As for `COc1ccccc1OC(C)C(=O)Nc1nc(-c2ccc(S(=O)(=O)N3CCOCC3)cc2)cs1` (configuration not stated), the inhibition was -2.76%.

`O=C(O)CCC(=O)NNC(=O)c1ccc([N+](=O)[O-])cc1`: the inhibition is 24.3%.

With `CN1CCN(c2ccccc2NC(=O)c2ccc(N3CCCCC3)c([N+](=O)[O-])c2)CC1`, the inhibition is 1.97%.

Regarding `COc1cc(C(=O)NCc2nnc(SCC(=O)NC3CCCCC3)o2)cc(OC)c1OC`, the inhibition is 9.82%.

Consider `CNC(=S)N(CCCO)Cc1cc2cc3c(cc2[nH]c1=O)OCO3`, for which the inhibition is 4.07%.

As to `N#Cc1cc2c(nc1SCC(=O)Nc1sc3c(c1C#N)CCC3)CCCCCC2`, the inhibition is -1.85%.

On to `Cc1nc(NC(=O)CCl)sc1C(=O)N(C)C`, for which the inhibition is 22.7%.

On to `C#CCOCCOCCOCCNc1nc(N2CCOCC2)nc(N2CCN(C(=O)CCCCCCCCCCNC(=O)[C@H]([C@@H](C)CC)n3cc(CCCCN=C(N)N)nn3)CC2)n1`, for which the inhibition is 5.58%.

With `C#CCOCCOCCOCCNc1nc(N2CCN(C(=O)CCCCCCCCCCNC(=O)[C@H]([C@@H](C)CC)n3cc(CCCCN=C(N)N)nn3)CC2)nc(N2CCN(C(=O)CCCCCCCCCCNC(=O)[C@@H]([C@H](C)O)n3cc(C)nn3)CC2)n1`, the inhibition was 7.94%.
